The source of these data is PubChem BioAssay.

In general, inhibition refers to the change of the read-out against control, counted positive when it falls.

SMILES strings stand for the structures. Activity calls are given as the source filed them.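 Rule for the calls, unless noted: active = NADPH fluorescence slope more negative than the mean of all samples by about 3 SD, 99.7% confidence; inactive = the rest.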

A short description of test [1]: inhibitors of TNFa-induced NFkB p65 translocation, primary screen, imaging, HUVEC, MLSMR starter and 10KST1 sets (AID 438;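 active = inhibition above 20% together with a positive visual image hit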;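 note: compound added about 3h40 before a 20 min TNFalpha stimulation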;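 for inhibition: signal is the nuclear over cytoplasmic p65 intensity ratio per well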). To be noted: HUVEC TNFa-induced p65 nuclear translocation; cell count: measured here: nuclei count (cytotoxicity indicator), at 2.08 µM; inhibition: at 2 µM, stronger effect = higher value, 0% TNFa-plus-vehicle, 100% no-TNFa wells.
Test [2] is described as follows: inhibitors of mutant huntingtin aggregation, primary screen, imaging, exon1htt(103Q)mCFP cells, high-content imaging (AID 483;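 active = visual image review flags a hit and inhibition of aggregation exceeds 20%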;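 note: compound exposure lasted 3 days before fixation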;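 for nuclei count: percent of the per-plate median nuclei count of sample wells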). As to conditions: exon1htt(103Q)mCFP cell line, aggregate imaging, at 2 µM; inhibition of aggregation: stronger effect = higher value; nuclei count: measured here: cell count, toxicity.
Test [3] is described as follows: inhibitors of E-selectin induction by TNFa, primary screen, imaging, HUVEC, immunofluorescence, MLSMR starter and 10KST1 sets (AID 487;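 active = visually confirmed hit in the image check and inhibition above 20%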;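 for inhibition: signal is fraction of cell area covered by stained E-selectin grains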;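 for nuclei count: 100% = median nuclei count of all wells on the same plate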). As to conditions: HUVEC TNFalpha-induced E-selectin immunofluorescence imaging, at 2 µM; inhibition: stronger effect = higher value; nuclei count: measured here: cell number, toxicity.
The target in test [4] is Voltage-gated potassium channel subunit beta-2 (Rattus norvegicus) (UniProt P62483). Nature of the test: KvBeta enzyme negative modulators, primary screen, biochemical, NADPH fluorescence (AID 622;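 active = fluorescence slope higher than the sample average by over 3 SD, cut at about -0.22 in these data, passing the limit was not always enough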;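 note: slope of raw intensity against log time taken from 70 to 1610 s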). As to conditions: recombinant KvBeta, 4-cyanobenzaldehyde reduction, at 10 µM, stronger effect = higher value.
Sequence of Voltage-gated potassium channel subunit beta-2 (Rattus norvegicus) (P62483 whole entry, looked up): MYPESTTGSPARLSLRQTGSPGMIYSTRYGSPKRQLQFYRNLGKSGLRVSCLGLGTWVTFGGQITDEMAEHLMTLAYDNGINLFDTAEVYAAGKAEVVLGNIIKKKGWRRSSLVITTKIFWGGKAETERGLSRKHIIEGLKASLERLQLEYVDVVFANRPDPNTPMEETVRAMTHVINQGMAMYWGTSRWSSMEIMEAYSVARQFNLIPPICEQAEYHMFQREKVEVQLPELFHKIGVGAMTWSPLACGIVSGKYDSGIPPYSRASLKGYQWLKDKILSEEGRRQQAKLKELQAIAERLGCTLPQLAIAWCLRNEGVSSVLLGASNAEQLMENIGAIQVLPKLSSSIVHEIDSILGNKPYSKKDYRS
The target is the same in test [5]. Nature of the test: KvBeta positive modulators, primary screen, biochemical, NADPH fluorescence (AID 623).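 Note: fluorescence intensity change per second fitted from 20 to 320 s.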 To be noted: Recombinant KvBeta, NADPH fluorescence decrease slope, 10 min; at 10 µM; stronger effect = lower value.
Test [6] has as its target Alpha-2C adrenergic receptor (Homo sapiens) (UniProt P18825). Nature of the test: modulators of alpha2C/GIRK thallium flux, primary screen, cell-based, HEK293 alpha2C/GIRK1/2 (AID 624;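 active = fluorescence slope after compound addition differing from the mean of all screened samples at 99.7% confidence, in either direction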;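 note: slope of fluorescence ratio to pre-addition baseline per second over 15 to 24 s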). As to conditions: thallium flux BTC fluorescence, at 10 µM, actives lie on both sides.
Test [7] in a line: inhibitors of Sendai virus-induced IRF3 signaling, primary screen, TLR/RLR signaling modifier project, cell-based, Sendai virus stimulus, luciferase, 10K MLSCN set (AID 602276;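 active = inhibition at or above 50% at 10 µM; inactive = inhibition below 50%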;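 note: firefly luciferase from ISG56 promoter only with Renilla not read in this screen; 0% = Sendai virus plus DMSO and 100% = medium plus DMSO without virus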). To be noted: HEK293 RL24 IRF3 luciferase reporter, at 10 µM, stronger effect = higher value. For orientation: Reporter assays use an easily measured gene product as a stand-in for the process of interest.
The nature of test [8]: inhibitors of poly I:C-induced TLR3 signaling, primary screen, cell-based, poly I:C stimulus, luciferase, 10K MLSCN set (AID 602277;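 active = inhibition of the reporter signal at or above 50%; inactive = inhibition below 50%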). As to conditions: HEK293-TLR3 RL24 IRF3 luciferase reporter, at 10 µM, stronger effect = higher value.

Sequence of Alpha-2C adrenergic receptor (Homo sapiens) (P18825 whole entry, looked up): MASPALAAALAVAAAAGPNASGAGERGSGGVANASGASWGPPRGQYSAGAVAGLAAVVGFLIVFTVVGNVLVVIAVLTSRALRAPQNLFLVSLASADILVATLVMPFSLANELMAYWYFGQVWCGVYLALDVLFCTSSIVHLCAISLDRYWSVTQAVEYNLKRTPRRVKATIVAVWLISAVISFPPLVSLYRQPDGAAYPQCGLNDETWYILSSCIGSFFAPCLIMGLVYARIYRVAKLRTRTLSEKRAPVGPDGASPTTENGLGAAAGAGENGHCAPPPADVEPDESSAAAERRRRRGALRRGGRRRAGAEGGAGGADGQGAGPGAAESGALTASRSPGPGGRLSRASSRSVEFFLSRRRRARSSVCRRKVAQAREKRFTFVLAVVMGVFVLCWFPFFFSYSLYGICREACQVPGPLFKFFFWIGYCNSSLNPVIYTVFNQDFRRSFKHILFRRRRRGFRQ

Take `Cc1ccc(C)c(N(CC(=O)NC2CCCC2)C(=O)CCCC(=O)Nc2ccccn2)c1`: the cell count in test [1] was 516. Besides, the inhibition was -18.3% (inactive) in test [1], -50.6% (inactive) in test [3], 13.6% (inactive) in test [7] and 27.2% (inactive) in test [8]. Also, the inhibition of aggregation in test [2] was 7.5% (inactive). Also, the nuclei count in test [2] was 93.9%; in test [3], 95.7%. In test [4], the fluorescence slope is -0.539 (inactive). Also, in test [5], the NADPH fluorescence slope was -4.4e-05 (inactive). For the same compound, in test [6], the slope was 0.00581 (inactive).
As for `COc1ccc(-c2noc(-c3ccccc3C(=O)Nc3cccnc3)n2)cc1`, the cell count in test [1] was 218. In addition, the inhibition in test [1] is 6.7% (inactive); in test [3], -54.7% (inactive); in test [7], 12.1% (inactive); in test [8], 12.9% (inactive). Moreover, the inhibition of aggregation in test [2] was 0.1% (inactive). Further, the nuclei count was found to be 87.6% in test [2] and 95.3% in test [3]. Also, the fluorescence slope in test [4] is -0.601 (inactive). Moreover, the NADPH fluorescence slope in test [5] was 1.8e-05 (inactive). Also, in test [6], the slope is 0.00583 (inactive).
In the case of `Cc1sc2nc(SCc3nc4ccccc4[nH]3)n(Cc3ccco3)c(=O)c2c1C`, in test [1], the cell count turned out to be 585. For the same compound, the inhibition was -2.2% (inactive) in test [1], 8.2% (inactive) in test [3], 0.73% (inactive) in test [7] and -54.9% (inactive) in test [8]. Moreover, the inhibition of aggregation in test [2] was 17.5% (inactive). In addition, the figures for the nuclei count in test [2] and in test [3] were 91.4% and 97.3%, respectively. Moreover, the fluorescence slope in test [4] is -0.59 (inactive). Further, the NADPH fluorescence slope in test [5] was -2e-05 (inactive). The slope in test [6] was 0.00556 (inactive).
For the compound `CCOCCCNC(=O)c1cc2sc(Cl)cc2n1CC`, the cell count in test [1] is 449. In addition, the inhibition is 17.9% (inactive) in test [1], -80.9% (inactive) in test [3], 34.7% (inactive) in test [7] and 19.5% (inactive) in test [8]. Also, in test [2], the inhibition of aggregation is -1.1% (inactive). The figures for the nuclei count in test [2] and in test [3] were 89.7% and 100%, respectively. Also, in test [4], the fluorescence slope is -0.531 (inactive). In addition, the NADPH fluorescence slope in test [5] is -9.5e-05 (inactive). In addition, in test [6], the slope is 0.00603 (inactive).
Turning to `CCn1c(SCc2nc(-c3cccs3)no2)nnc1-c1c[nH]c2ccccc12`, the cell count in test [1] worked out at 296. Also, the inhibition is 3.4% (inactive) in test [1], -1.6% (inactive) in test [3], 10.2% (inactive) in test [7] and 13.6% (inactive) in test [8]. In addition, the inhibition of aggregation in test [2] is 1.2% (inactive). For the same compound, the nuclei count in test [2] was 82.9%; in test [3] it was 102%. The fluorescence slope in test [4] was -0.34 (inactive). Also, the NADPH fluorescence slope in test [5] is 1.2e-05 (inactive). Also, the slope in test [6] was 0.0036 (inactive).
Turning to `COCCCNC(=O)CCCn1c(=O)c2ccccc2n(CC(=O)Nc2c(C)cccc2C)c1=O`, in test [1], the cell count came out at 709. The inhibition in test [1] was -4.7% (inactive); in test [3], -64% (inactive); in test [7], 8.62% (inactive); in test [8] it was 32.1% (inactive). For the same compound, in test [2], the inhibition of aggregation was -15.7% (inactive). Moreover, the nuclei count came to 105% in test [2] and 99.1% in test [3]. Further, the fluorescence slope in test [4] is -0.505 (inactive). The NADPH fluorescence slope in test [5] was 2.2e-05 (inactive). For the same compound, the slope in test [6] was 0.00674 (inactive).
For `C1=Nc2c(NCc3ccccc3)ncnc2Oc2ccccc21`, the cell count in test [1] was 305. In addition, the inhibition in test [1] was -0.2% (inactive); in test [3], -17.3% (inactive); in test [7], -11.5% (inactive); in test [8], 1.46% (inactive). In addition, in test [2], the inhibition of aggregation was 3.8% (inactive). In addition, the nuclei count in test [2] was 98.1%; in test [3] it was 112%. Besides, in test [4], the fluorescence slope was -0.502 (inactive). Also, the NADPH fluorescence slope in test [5] is -2.6e-05 (inactive). Also, the slope in test [6] was 0.00376 (inactive).
For the compound `COc1ccccc1CC(NC(C)=O)C(=O)NC1CCN(c2nnnn2-c2ccccc2)CC1` (centres undefined), in test [1], the cell count was 761. In addition, the inhibition was -5.5% (inactive) in test [1], -19.7% (inactive) in test [3], -1.4% (inactive) in test [7] and 16.9% (inactive) in test [8]. In addition, the inhibition of aggregation in test [2] was -29.5% (inactive). Also, the nuclei count is 63.6% in test [2] and 117% in test [3]. Besides, the fluorescence slope in test [4] was -0.624 (inactive). For the same compound, in test [5], the NADPH fluorescence slope was 1.1e-06 (inactive). Moreover, in test [6], the slope was 0.00623 (inactive).
For `O=C(CS(=O)(=O)c1cn(Cc2ccc(Cl)cc2)c2ccccc12)N1CCOCC1`, the cell count in test [1] worked out at 531. The inhibition in test [1] was 4.3% (inactive); in test [3] it was -8.5% (inactive); in test [7], 5.23% (inactive); in test [8] it was 17.5% (inactive). In addition, the inhibition of aggregation in test [2] is 37.8% (inactive). Besides, the nuclei count in test [2] worked out at 91.1%; in test [3], 110%. The fluorescence slope in test [4] is -0.504 (inactive). Moreover, the NADPH fluorescence slope in test [5] is 7.7e-07 (inactive). The slope in test [6] was 0.00671 (inactive).
